Only some compounds are listed: those with a hit (about 18% of all), similar ones and a draw of the others.
TGFb SMAD3 inh: blocks TGF-b signaling. HepG2 CAGA-GFP TGF-b/SMAD3 reporter, GFP fluorescence, 18 h; TGF-beta stimulated, 500 pg/mL final. Potency, µM (highest dose often 46.1 µM), inactives show at the top dose activity, negative = inhibition, usual class: inhibitors. 410,000 compounds, 1.2% hits; further: potency means the concentration at half of the fitted maximal effect; on the % scale 0 is the no-effect control and ±100 the full control effect; nearly all actives have a fitted effect of over 65% in size
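Using HEPG2 CAGA-GFP reporter cells at 1000 cells/well, we pinned test compounds, stimulated with recombinant TGF-beta (500 pg/mL final) and measured total well GFP after 18 h.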
TDP1 cell noCPT: qHTS for Inhibitors of human tyrosyl-DNA phosphodiesterase 1 (TDP1): qHTS in cells in absence of CPT. DT40 Tdp1-/- hTDP1 cells, no CPT, ATP luminescence, 48 h. Potency, µM (highest dose often 46.2 µM), without a hit: top-dose activity change, negative = growth inhibition, hits mostly inhibitors. 420,000 compounds, 15% hits. AID 686978, 2013; further: potency means the concentration at half of the fitted maximal effect; on the % scale 0 is the no-effect control and ±100 the full control effect; nearly all actives have a fitted effect of over 55% in size
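Readout: luminescence from CellTiter-Glo after 30 min in the dark at RT. Cells: DT40 Tdp1-/- with stable hTDP1, 400/well. Exposure: compounds alone, ≥48 hr, 37 °C.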
IL-1B inflam inh: inflammasome signaling inhibition, IL-1 beta readout; THP-1 LPS/ATP IL-1B secretion, AlphaLISA, 16 h; active compounds read low; activity change, % at 57.5 µM; 360,000 compounds, 4.7% hits; AID 743279; in the data active means activity change below about -50%; inconclusive means mostly about -30% to -49%; further: on the % scale 0 is the no-effect control and ±100 the full control effect
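THP-1 cells pretreated 1 hr with compounds (up to 57.5 uM final), then stimulated with LPS (250 ng/mL final) plus ATP (1.25 mM final); secreted IL-1B measured by AlphaLISA after 16 hr, decreased signal indicating inhibition.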
DT40 TDP1 CPT: growth inhibition of DT40 Tdp1-/-;hTDP1 cells with camptothecin (screen for TDP1 inhibitors) | chicken DT40 Tdp1-/-;hTDP1 cells + 20 nM CPT, ATP luminescence, 48 h | Potency, µM (top dose mostly 46.2 µM), inactives show top-dose activity change, negative = growth inhibition, usual class: inhibitors | 420,000 compounds, 12% hits; further: potency means the concentration at half of the fitted maximal effect; on the % scale 0 is the no-effect control and ±100 the full control effect; nearly all actives have a fitted effect of over 55% in size
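Chicken DT40 Tdp1-/- cells stably complemented with human TDP1 were seeded at 400 cells/well in medium containing 20 nM camptothecin, exposed to pin-transferred compounds, and grown at 37 °C for at least 48 hr. Viability was read as ATP luminescence.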
TDP1 block: TDP1 (human) enzyme inhibition. recombinant TDP1, AlphaScreen DNA substrate cleavage. Potency, µM (series often up to 130 µM), for the others: at the highest dose activity change, negative = inhibition, most hits filed as inhibitors. 350,000 compounds, 0.28% hits; further: potency means the concentration at half of the fitted maximal effect; on the % scale 0 is the no-effect control and ±100 the full control effect; nearly all actives have a fitted effect of over 40% in size
Target sequence (Q9NUW8 whole entry, looked up): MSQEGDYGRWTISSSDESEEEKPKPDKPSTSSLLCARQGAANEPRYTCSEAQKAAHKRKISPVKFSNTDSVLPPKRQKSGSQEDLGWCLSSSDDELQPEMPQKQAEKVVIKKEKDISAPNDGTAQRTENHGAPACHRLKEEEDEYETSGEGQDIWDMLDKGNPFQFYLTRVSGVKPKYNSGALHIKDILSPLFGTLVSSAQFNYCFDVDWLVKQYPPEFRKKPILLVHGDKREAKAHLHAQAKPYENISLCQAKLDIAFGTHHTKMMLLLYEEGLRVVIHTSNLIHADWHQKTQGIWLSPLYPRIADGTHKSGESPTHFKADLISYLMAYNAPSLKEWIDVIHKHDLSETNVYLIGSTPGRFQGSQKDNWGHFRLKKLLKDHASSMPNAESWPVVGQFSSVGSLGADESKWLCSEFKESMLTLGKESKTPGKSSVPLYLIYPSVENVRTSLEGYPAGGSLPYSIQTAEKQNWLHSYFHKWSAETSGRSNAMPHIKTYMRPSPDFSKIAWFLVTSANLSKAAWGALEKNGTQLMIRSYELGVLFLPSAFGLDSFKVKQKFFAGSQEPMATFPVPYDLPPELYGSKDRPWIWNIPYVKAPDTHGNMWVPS
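Recombinant human Tdp1 (E. coli-expressed, 1 nM final) preincubated with compounds 15 min at room temperature, then 5'-biotin/3'-phosphotyrosine-FITC DNA substrate (15 nM final) added for 5 min. AlphaScreen beads (10 ug/ml final) added 10 min; cleavage lowers signal.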
HepG2 tox: kills HepG2 cells in TGF-b inhibitor counter-screen. HepG2 CAGA-GFP viability, ATP luminescence, 18 h. Potency, µM (top dose mostly 46.1 µM), for inactives: at the highest dose activity change, negative = cytotoxicity, actives largely listed as cytotoxic. 410,000 compounds, 0.76% hits. AID 588856; further: potency means the concentration at half of the fitted maximal effect
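CellTiter-Glo luminescence gave cytotoxicity after 18 hours at 37 degrees C. The cells were HepG2 CAGA-GFP in 1% FBS DMEM, stimulated with 500 pg/mL TGF-beta after compound addition. %Activity was normalised to no-cell wells (complete cell-killing) and DMSO (no toxicity), and curves were fitted and classified.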
Numbers without * were called inactive; ? = inconclusive; nt = no result given; [ ] = dose if it differs, or a comment. Unless noted, the call rests on the fitted dose curve; in most records, active means well fitted curve in the direction sought with a large enough effect; inconclusive means small, poorly fitted or top-dose-only effect, or another doubt; inactive means no such curve, though single readings can be large; an effect the other way counts as inactive or inconclusive.

SMILES | TGFb SMAD3 inh | TDP1 cell noCPT | IL-1B inflam inh | DT40 TDP1 CPT | TDP1 block | HepG2 tox
Cc1onc(-c2ccccc2)c1C(=O)N/N=C/c1ccc([N+](=O)[O-])s1 | ? | 13µM* | -13 | 16µM* | 9% | 10µM*
Nn1c(SCC(=O)N2CCCCCC2)nnc1-c1ccco1 | -1% | 11% | -1 | 5% | 1% | -11%
COc1cc(S(=O)(=O)N2CCOCC2)cc(C(=O)OCC(=O)NC2CCCCC2)c1OC | 7% | -29% | -14 | 9% | 1% | -8%
Cc1cccc(Cn2nnc3c(=O)[nH]c(C4CCN(C(=O)c5ccc(F)cc5)CC4)nc32)c1 | 11% | -7% | nt | -2% | 5% | -12%
O=C(CN1CCN(c2ccccc2O)CC1)Nc1ccccc1C(=O)NCCc1ccccc1 | -25% | 16µM* | -2 | 23µM* | -3%[56.1 µM] | -20%
CC(C)Cn1c(N)c(C(=O)NCCN2CCOCC2)c2nc3ccccc3nc21 | 5% | 18µM* | -61* | ? | -5% | -2%
COC(=O)c1ccc(CN2CCC(Oc3cccc(C(=O)N4CCCC4)c3)CC2)cc1 | 2% | ? | -3 | ? | nt | -9%
COc1ccccc1CCNC(=O)c1cc2ccccn2n1 | -24% | ? | nt | ? | 5% | -21%
CCOc1ccc(NC(=O)C2CCC(CNS(=O)(=O)c3ccc4c(c3)CCCC(=O)N4)CC2)cc1 (stereo not drawn) | 3% | -16% | nt | -11% | 0% | 0%
COC(=O)c1cn(C(=O)c2cc(C)cc(C)c2)c2ccccc12 | 0% | ? | -4 | ? | -5% | -14%
CNC1CCC(c2ccc(Cl)c(Cl)c2)c2ccccc21 (stereo not drawn) | nt | 18µM* | nt | 15µM* | 8%[56.1 µM] | nt
Cc1ccccc1Nc1nc(Cl)nc(NC(C)(C)C)n1 | 0% | -28% | -24 | -21% | nt | -20%
COc1ccc(Cl)cc1NC(=O)NCc1ccccn1 | -4% | 6% | -16 | -5% | 5% | -10%
Cc1ccc(SCC2(O)CCN(C(=O)c3ccc(Cl)cc3)CC2)cc1 | -24% | ? | 29 | ? | 0% | -2%
Cc1ccc(NC(=O)C(Nc2ccccc2)c2ccccc2)cc1 (stereo not drawn) | -10% | -1% | -11 | 0% | 0% | -8%
CCC1CCCCN1S(=O)(=O)c1ccc(C(=O)Nc2nnc(-c3ccccc3Cl)o2)cc1 (stereo not drawn) | -6% | 6.5µM* | 36 | 5.2µM* | 5% | 2%
CN(C)c1ncc2nc(-c3ccc(Cl)cc3)c(=O)n(Cc3ccc(F)cc3)c2n1 | nt | 13% | nt | -6% | nt | nt
COc1ccc(OC)c(-c2cc(C(=O)NC(C)c3ccccc3)no2)c1 (stereo not drawn) | -6% | 4.1µM* | nt | 4.1µM* | 3% | -25%
O=C(Nc1ccccc1)c1cc(C2CCCCN2C(=O)CCc2ccccc2)on1 (stereo not drawn) | -7% | -26% | 9 | ? | nt | -27%
Cc1ccc(N(Cc2ccccc2)C(=O)c2cc(S(=O)(=O)N3CCOCC3)ccc2C)cc1 | 0% | 13µM* | 8 | 21µM* | nt | -25%
COc1cc(/C=C/C(=O)OCC(=O)Nc2sc3c(c2C#N)CCC(C)C3)ccc1OCC#N (stereo not drawn) | 13% | ? | 14 | -29% | 0% | 9%
CCc1nc2ccc(C(=O)NCCCN3CCCC3=O)cn2c1N(CC)CCOC | 42% | 18% | 5 | 6% | nt | 0%
CCOC(=O)[C@H]1[C@H]2COc3ccc(OC)cc3[C@@H]2N2C(=O)c3cc(OC)c(OC)cc3NC(=O)[C@@]12C | 3% | -66% | -55* | -35% | -1% | -3%
Cc1ccc(Cn2c(C(C)Nc3nc(-c4ccc(F)cc4)cs3)nc3cc(Cl)c(Cl)cc32)cc1 (stereo not drawn) | ? | ? | 30 | 29µM* | nt | -19%
COc1ccccc1NC(=O)CCCOc1cc(=O)n(C)c2ccccc12 | -2% | 21µM* | nt | ? | 1% | -44%
SMILES | TGFb SMAD3 inh | TDP1 cell noCPT | IL-1B inflam inh | DT40 TDP1 CPT | TDP1 block | HepG2 tox
CCC(C)Oc1ccc(C(=O)Nc2ccc(CN3CCOCC3)cc2)cc1 (stereo not drawn) | -21% | 15µM* | ? | 21µM* | nt | -5%
CN(C)C(=S)NC(=O)C(c1ccccc1)c1ccccc1 | 11% | ? | -16 | 8% | 5% | 7%
CC(C)c1ccccc1NC(=O)C1C2C=CC(C2)C1C(=O)O (stereo not drawn) | 5% | -13% | 10 | -12% | nt | 1%
COC(=O)Nc1nc(-c2ccccc2)c(C(=O)c2ccccc2)s1 | ? | 0.65µM* | 33 | 0.82µM* | 7% | -3%
COc1ccc(OC)c(C(=O)c2c(C)oc3cc(Br)c(O)c(CN(C)C)c23)c1 | -5% | 21µM* | -6 | ? | nt | 9%
COC(=O)[C@]1(Sc2ccccc2)CC(=O)N[C@@H]1c1ccccc1 | nt | ? | 9 | -12% | nt | nt
O=C(NCc1ccccn1)c1cnn(-c2ncc3c(n2)-c2ccccc2CC3)c1C1CC1 | nt | ? | nt | -17%[9.04 µM] | nt | nt
CCOc1ccccc1CNC(=O)CN1C(=O)c2cccnc2Oc2ccc(Cl)cc21 | 0% | 16µM* | nt | ? | 1% | -27%
O=C(N/N=C/c1cc(Br)cc(Cl)c1O)c1ccc2c(c1)OCO2 | ? | 1µM* | 74 | 0.82µM* | nt | -64%
CCOc1ccc(OCC)c(NC(=O)CSc2nc3c(c(=O)n(C)c(=O)n3C)n2C(C)C)c1 | -29% | 21µM* | -81* | 16µM* | 7% | 0%
Cc1cc2nc(-c3ccccc3Br)n(/C=C(\c3ccccc3)n3c(=O)[nH]c4ccccc43)c2cc1C | ? | 23µM* | -1 | 16µM* | nt | -19%
CN(C)CCN(C)C1CN(Cc2ccccc2)S(=O)(=O)C1 (stereo not drawn) | -8% | 0% | 1 | -2% | nt | -23%
CN(C(=O)c1ccc(NC(=O)C2CCCN(C(=O)OC(C)(C)C)C2)cc1)C1CCCCC1 (stereo not drawn) | -33% | ? | -19 | ? | 0% | -45%
Cc1cc2ccccc2n2c(SCC(=O)N3CCc4ccccc4C3)nnc12 | 17% | ? | -5 | ? | 0% | -13%
COc1ccc(C(=O)Nc2ccc(OCc3ccccc3)cc2)cc1[N+](=O)[O-] | 17% | 2% | 0 | ? | 7% | 2%
CC(=O)N1CCOc2ccc(S(=O)(=O)NCc3ccc(Cl)cc3)cc21 | 0% | -3% | 7 | -20% | 0% | -1%

Screening data deposited in PubChem BioAssay by National Center for Advancing Translational Sciences (NCATS).
